# Data taken from PubChem BioAssay (NCATS).
# Records with an inconclusive call do not appear. Activity calls are given as the source filed them. Calls follow the shape of the dose curve; as a rule, active = well fitted inhibition curve with a large enough effect; inconclusive = small, poorly fitted or top-dose-only effect; inactive = no such curve, though single readings can be large or run the other way.
# System: Zika virus NS2B-NS3 protease (linked construct)
# Assay: Primary screen NINDS Rhodamine qHTS for Zika virus inhibitors (AID 1347160); also: nearly all actives have a fitted effect of over 55% in size
# Conditions: purified NS2B-NS3 protease, Rhodamine110 substrate fluorescence; series mostly up to 57.1 µM; activity change, negative = inhibition: at the top concentration
# Procedure, shortened: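 Purified linked NS2B-NS3 protease (NS2B hydrophilic domain joined to NS3 protease by flexible linker), 25 nM in 10 mM Tris-HCl pH 8.0, 0.01% Tween 20. Compounds titrated, 15 min preincubation at room temperature; 1.5 microM Rhodamine110 substrate, FITC fluorescence change over 15 min.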
# % is scaled to controls: 0 for no effect and ±100 for the full control effect.
row,SMILES,"activity change, negative = inhibition"
1,Cc1ccc(S(=O)(=O)Nc2ccccc2N2CCCCC2)s1,1.04% (inactive)
2,O=C(c1ccccc1)c1ccc2nc(NC(=O)c3csc(C4CCN(c5ncnc6ccsc56)CC4)n3)[nH]c2c1,11.7% (inactive)
3,OC[C@H]1O[C@@H](O[C@H]2[C@H](OCCc3ccccc3)O[C@H](CO)[C@@H](O)[C@@H]2O)[C@H](O)[C@@H](O)[C@@H]1O,-17.3% [at 33.1 µM] (inactive)
4,[N-]=[N+]=N[C@]1(CO)O[C@@H](n2ccc(=O)[nH]c2=O)[C@@H](O)[C@@H]1O,28% (inactive)
5,C=C(CO[C@@H]1O[C@H](CO[C@@H]2OC[C@](O)(CO)[C@H]2O)[C@@H](O)[C@H](O)[C@H]1O)C1Cc2cc(C(C)=O)ccc2O1 (stereo partly specified),-5.28% [at 33.1 µM] (inactive)
6,COC(=O)N1CCC(n2ncc3c(N4CCOCC4)nc(-c4ccc(NC(=O)Nc5ccc(CO)cc5)cc4)nc32)CC1,19.2% (inactive)
